# Values joined by “and” are separate entries in the source; they are usually repeats but may differ in a detail not shown here. Equal values may be shown once. Results filed as inconclusive are left out. Active and inactive are the calls of the source. Unless noted, the call rests on the fitted dose curve; in most records, active means well fitted curve in the direction sought with a large enough effect; inconclusive means small, poorly fitted or top-dose-only effect, or another doubt; inactive means no such curve, though single readings can be large; an effect the other way counts as inactive or inconclusive. *1 amine or outer side, *2 acyl side, *3 side chain or, on linkers, in order; H or OH if unused. Where a SMILES comes first, the peptide text is derived from it. Non-standard residues stand in square brackets, D forms with d. Residues, ends and D or L forms follow the SMILES beside them. Bridges are numbered along the chain shown (N, C = ends). Roman numbers before positions name the chains, in order. [ ]: non-standard residue; d: D form. ξ: configuration not given here. Actinocin(9to1) = Cc1c2oc3c(C)ccc(C(=O)[*:1])c3nc-2c(C(=O)[*:2])c(N)c1=O; Orn = NCCC[C@H](N)C(=O)O; ξNMeV = CNC(C(=O)O)C(C)C; ξV = CC(C)C(N)C(=O)O; Sar = CNCC(=O)O
# Experiments:
# [1] = qHTS Assay for Identifying Gametocytocidal Compounds (AID 743244); further: potency means the concentration at half of the fitted maximal effect;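 on max response: on the % scale 0 is the no-effect control and ±100 the full control effect; actives lower the fluorescent signal which means gametocytes are killed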; details: P. falciparum 3D7 stage III-V gametocytes, alamarBlue, 72 h; max response: stronger effect = lower value
# In short: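 P. falciparum 3D7 stage III–V gametocytes (20,000 cells/well) were exposed to compounds for 72 h at 37 °C, 5% CO2. AlamarBlue was then added for 24 h; decreased resorufin fluorescence (Ex 525/Em 598 nm) indicated loss of viability.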
# [2] = qHTS profiling for inhibitors of Plasmodium falciparum (3D7) proliferation (AID 743322; call rule not given here;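 further: infected erythrocytes exposed to compound for 72 h before lysis; 100% = DMSO vehicle wells and 0% = 0.29 µM artemisinin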); details: P. falciparum 3D7 proliferation; at 28.7 µM (top of the series) unless noted
# In short: (§1)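 Parasite DNA was quantified by SYBR Green I fluorescence (ex 485, em 535 nm) after overnight lysis in saponin/Triton buffer at room temperature. Cultures at 0.3% parasitemia and 2.5% hematocrit were first exposed to compound for 72 h at 37 C; signals were normalised to artemisinin (0.29 uM) and vehicle wells.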
# [3] = qHTS profiling for inhibitors of Plasmodium falciparum (DD2) proliferation (AID 743323; call rule not given here); details: lower = more inhibition; at 28.7 µM (top of the series) unless noted
# In short: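 P. falciparum Dd2-infected erythrocytes (0.3% parasitemia, 2.5% hematocrit) exposed 72 h at 37 C, 5% CO2. Lysis with SYBR Green, overnight at room temperature, fluorescence 485/535 nm; normalized to 0.29 uM artemisinin and DMSO.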
# [4] = qHTS profiling for inhibitors of Plasmodium falciparum (HB3) proliferation (AID 743324); details: Plasmodium falciparum HB3 blood-stage proliferation; at 28.7 µM (top of the series) unless noted;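 further: 100% = DMSO vehicle wells and 0% = artemisinin-treated control wells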
# In short: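 SYBR Green fluorescence (485 ex/535 em) of lysed cultures, incubated overnight at room temperature in the dark, quantifies parasite DNA. Infected erythrocytes at 0.3% parasitemia and 2.5% hematocrit were exposed 72 h; values normalized to DMSO and 0.29 uM artemisinin controls.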
# [5] = qHTS assay for cell viability of HEK293 cells (AID 743288); details: ATP luminescence (CellTiter-Glo), 18 h, stronger effect = lower value; further: on the % scale 0 is the no-effect control and ±100 the full control effect; nearly all actives have a fitted effect of over 50% in size
# In short: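 Quantitative high-throughput screen: compounds were pinned onto parental HEK293 cells (2,000 per well) after a minimum 5 h settling at 37 C, incubated 18 h at 37 C, and intracellular ATP measured by luciferase luminescence.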
# [6] = qHTS assay for cell viability of the p53RE-bla HCT-116 cell line (AID 743292); further: on the % scale 0 is the no-effect control and ±100 the full control effect; nearly all actives have a fitted effect of over 55% in size
# In short: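 CellSensor p53RE-bla HCT-116 cells, 4,000/well, preincubated 5 h at 37 C, then exposed to compounds in DMSO for 16 h at 37 C. Viability read as CellTiter-Glo luminescence (intracellular ATP) after 30 min at room temperature.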
# [7] = qHTS profiling of the MIPE4 collection as inhibitors of Plasmodium falciparum (3D7) proliferation (AID 743344; call rule not given here;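 further: scaled between DMSO vehicle wells and 0.29 µM artemisinin as full inhibition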); details: P. falciparum 3D7 in erythrocytes, SYBR Green DNA fluorescence, 72 h; at 28.5 µM (top of the series) unless noted
# In short: as §1
# [8] = qHTS profiling of the MIPE4 collection as inhibitors of Plasmodium falciparum (DD2) proliferation (AID 743345; call rule not given here); details: P. falciparum Dd2 in erythrocytes, SYBR Green DNA, 72 h; at 28.5 µM (top of the series) unless noted
# In short: as §1
compound,measurement,setting,value
CCCCCCCCCCCCCCCCCCOP(=O)([O-])OC1CC[N+](C)(C)CC1,max response,[1],13.1% (inactive)
same,remaining parasite growth % (stronger effect = lower value),[2],98.6% [at 18.4 µM]
same,"activity, percent of control",[3],114% [at 18.4 µM]
same,"remaining proliferation (% of control), lower = more inhibition",[4],112% [at 18.4 µM]
NC(=O)Nc1cc(-c2ccc(CN3CCOCC3)c(F)c2)sc1C(=O)N[C@H]1CCCNC1,Potency,[1],18.7 µM (active)
same,remaining parasite growth % (stronger effect = lower value),[2],3.88%
same,"activity, percent of control",[3],1.39%
same,"remaining proliferation (% of control), lower = more inhibition",[4],2.42%
CC1=C(/C=C/C(C)=C/C=C/C(C)=C/CO)C(C)(C)CCC1,max response,[1],11.8% (inactive)
same,max response,[5],-9.33% (inactive) and -12.3% (inactive)
same,outcome,[6],inactive
CCCC(=O)O[C@]1(C(=O)CCl)[C@H](C)C[C@@H]2[C@H]3CCC4=CC(=O)C=C[C@]4(C)[C@@]3(F)C(=O)C[C@@]21C,remaining parasite growth % (stronger effect = lower value),[2],0.271%
same,"activity, percent of control",[3],1.4%
same,"remaining proliferation (% of control), lower = more inhibition",[4],1.97%
same,"parasite growth, % of DMSO control",[7],7.36%
same,"parasite growth remaining, % of DMSO control (lower = more inhibition)",[8],7.93%
"Cc1c2oc3c(C)ccc(C(=O)N[C@@H]4C(=O)NC(C(C)C)C(=O)N5CCC[C@H]5C(=O)N(C)CC(=O)N(C)C(C(C)C)C(=O)O[C@@H]4C)c3nc-2c(C(=O)N[C@@H]2C(=O)NC(C(C)C)C(=O)N3CCC[C@H]3C(=O)N(C)CC(=O)N(C)C(C(C)C)C(=O)O[C@@H]2C)c(N)c1=O (stereo partly drawn) (I: T[ξV]P[Sar][ξNMeV] / II: T[ξV]P[Sar][ξNMeV]; ester I:1-I:C, II:1-II:C; linker I:N-II:N via Actinocin(9to1))",Potency,[1],0.0132 µM (active)
same,remaining parasite growth % (stronger effect = lower value),[2],-2.78%
same,"activity, percent of control",[3],-1.83%
same,"remaining proliferation (% of control), lower = more inhibition",[4],-2.59%
CC(NC(=O)Cc1cc(F)cc(F)c1)C(=O)NC(C(=O)OC(C)(C)C)c1ccccc1 (stereo not drawn),max response,[1],8.47% (inactive)
same,remaining parasite growth % (stronger effect = lower value),[2],103%
same,"activity, percent of control",[3],97.7%
same,"remaining proliferation (% of control), lower = more inhibition",[4],104%
CCOc1ccc2c(c1)C(C)=CC(C)(C)N2,max response,[5],-17.1% (inactive) and -27.7% (inactive)
same,outcome,[6],inactive
CCOC(=O)C1=C(C)NC(C)=C(C(=O)OCC)C1c1ccccc1C=CC(=O)OC(C)(C)C,"parasite growth, % of DMSO control",[7],6.3%
same,"parasite growth remaining, % of DMSO control (lower = more inhibition)",[8],7.86%
IC(I)I,max response,[1],8.07% (inactive)
same,max response,[5],-1.78% (inactive) and -16.4% (inactive)
same,outcome,[6],inactive
CC(C)C[C@@H]1NC(=O)[C@H](CCCN)NC(=O)[C@H](C(C)C)NC(=O)[C@@H]2CCCN2C(=O)[C@@H](Cc2ccccc2)NC(=O)[C@H](CC(C)C)NC(=O)[C@H](CCCN)NC(=O)[C@H](C(C)C)NC(=O)[C@@H]2CCCN2C(=O)[C@@H](Cc2ccccc2)NC1=O (cyclo(V[Orn]L[dF]PV[Orn]L[dF]P)),Potency,[1],2.24 µM (active)
same,remaining parasite growth % (stronger effect = lower value),[2],-2.61%
same,"activity, percent of control",[3],-0.499%
same,"remaining proliferation (% of control), lower = more inhibition",[4],-1.03%
same,"parasite growth, % of DMSO control",[7],6.95%
same,"parasite growth remaining, % of DMSO control (lower = more inhibition)",[8],5.43%
CC1(C)C(C=C(Cl)Cl)C1C(=O)OCc1cccc(Oc2ccccc2)c1 (stereo not drawn),max response,[1],-8.09% (inactive)
same,max response,[5],-9.26% (inactive) [middle of 4 runs]
same,outcome,[6],inactive
CC[C@@H](C(=O)O)C1CC[C@H](C)C([C@@H](C)[C@H](O)[C@H](C)C(=O)[C@H](CC)C2O[C@]3(C=C[C@@H](O)[C@]4(CC[C@@](C)(C5CC[C@](O)(CC)[C@H](C)O5)O4)O3)[C@H](C)C[C@@H]2C)O1 (stereo partly drawn),remaining parasite growth % (stronger effect = lower value),[2],-3.05%
same,"activity, percent of control",[3],-0.726%
same,"remaining proliferation (% of control), lower = more inhibition",[4],-1.24%
CCOC(C)=O,max response,[1],12.9% (inactive)
same,max response,[5],2.28% (inactive)
same,outcome,[6],inactive
CCC1(Cc2ccc(N)cc2)CCC(=O)NC1=O (stereo not drawn),max response,[1],9.55% (inactive)
same,remaining parasite growth % (stronger effect = lower value),[2],99.6% [at 57.5 µM]
same,"activity, percent of control",[3],97.2% [at 57.5 µM]
same,"remaining proliferation (% of control), lower = more inhibition",[4],89.8% [at 57.5 µM]
Cc1ccccc1,max response,[1],2.65% (inactive)
same,max response,[5],1.99% (inactive) and 6.48% (inactive)
same,outcome,[6],inactive
C[C@H]1C[C@H]2[C@@H]3CCC4=CC(=O)C=C[C@]4(C)[C@@]3(F)[C@@H](O)C[C@]2(C)[C@@]1(O)C(=O)CO,max response,[1],-4.91% (inactive)
same,max response,[5],-14.2% (inactive)
same,outcome,[6],inactive
C[C@@H]1CCC2[C@@H](C)[C@@H](O)O[C@@H]3O[C@@]4(C)CC[C@@H]1[C@@]23OO4 (stereo partly drawn),Potency,[1],0.0469 µM (active)
same,remaining parasite growth % (stronger effect = lower value),[2],-0.537%
same,"activity, percent of control",[3],-0.207%
same,"remaining proliferation (% of control), lower = more inhibition",[4],-0.144%
same,"parasite growth, % of DMSO control",[7],5.03%
same,"parasite growth remaining, % of DMSO control (lower = more inhibition)",[8],6.44%
CN1CCC(CN2c3ccccc3Sc3ccccc32)C1 (stereo not drawn),remaining parasite growth % (stronger effect = lower value),[2],32.6%
same,"activity, percent of control",[3],26.9%
same,"remaining proliferation (% of control), lower = more inhibition",[4],21.8%
CCN(CC)Cc1cc(Nc2ccnc3cc(Cl)ccc23)ccc1O,remaining parasite growth % (stronger effect = lower value),[2],1.29% [at 9.63 µM]
same,"activity, percent of control",[3],2.43% [at 9.63 µM]
same,"parasite growth, % of DMSO control",[7],4.69% [at 9.64 µM]
same,"parasite growth remaining, % of DMSO control (lower = more inhibition)",[8],9.46% [at 9.64 µM]
CC(C)N=c1cc2n(-c3ccc(Cl)cc3)c3ccccc3nc-2cc1Nc1ccc(Cl)cc1,"parasite growth, % of DMSO control",[7],10.9%
same,"parasite growth remaining, % of DMSO control (lower = more inhibition)",[8],7.22%
Cc1nnc(C(C)C)n1C1CC2CCC(C1)N2CC[C@H](NC(=O)C1CCC(F)(F)CC1)c1ccccc1 (stereo partly drawn),max response,[1],3.23% (inactive)
same,remaining parasite growth % (stronger effect = lower value),[2],111%
same,"activity, percent of control",[3],102%
same,"remaining proliferation (% of control), lower = more inhibition",[4],96.7%
CCC1(O)CC2CN(CCc3c([nH]c4ccccc34)[C@@](C(=O)OC)(c3cc4c(cc3OC)N(C=O)[C@H]3[C@](O)(C(=O)OC)[C@H](OC(C)=O)[C@]5(CC)C=CCN6CC[C@]43[C@@H]65)C2)C1 (stereo partly drawn),max response,[1],-18.4% (inactive)
same,remaining parasite growth % (stronger effect = lower value),[2],8.01%
same,"activity, percent of control",[3],13.7%
same,"remaining proliferation (% of control), lower = more inhibition",[4],8.78%
CCOc1cc2ncc(C#N)c(Nc3ccc(OCc4ccccn4)c(Cl)c3)c2cc1NC(=O)/C=C/CN(C)C,Potency,[1],23.5 µM (active)
same,remaining parasite growth % (stronger effect = lower value),[2],-0.375%
same,"activity, percent of control",[3],5.17%
same,"remaining proliferation (% of control), lower = more inhibition",[4],-0.513%
C=C1C(=CC=C2CCC[C@@]3(C)[C@@H]2CC[C@H]3[C@H](C)CCCC(C)C)C[C@@H](O)C[C@@H]1O,"parasite growth, % of DMSO control",[7],22.5%
same,"parasite growth remaining, % of DMSO control (lower = more inhibition)",[8],65.2%
CCCCC(CC)COC(=O)CC(C(=O)OCC(CC)CCCC)S(=O)(=O)O (stereo not drawn),max response,[1],-7.18% (inactive) and 8.87% (inactive)
same,max response,[5],-6.91% (inactive)
same,outcome,[6],inactive
C[C@@H]1CCN(C(=O)CC#N)C[C@@H]1N(C)c1ncnc2[nH]ccc12,max response,[1],9.63% (inactive)
same,remaining parasite growth % (stronger effect = lower value),[2],95.6%
same,"activity, percent of control",[3],99.8%
same,"parasite growth, % of DMSO control",[7],84%
same,"parasite growth remaining, % of DMSO control (lower = more inhibition)",[8],103%
